# Results taken from PubChem BioAssay (NCI).
# Values joined by “and” are separate entries in the source; they are usually repeats but may differ in a detail not shown here. Identical values can stand only once. This is part of a sample that, as a whole, favours compounds with a hit. Of some 83,000 tested, about 20% had one in any assay.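 Method: cells in 96-well plates; compound added at one concentration; 48 h incubation; percent growth measured; values under 10 scored active.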 Active and inactive are the calls of the source.
# Test system: MDA-MB-468 breast
# Assay: NCI-60 one-dose screen, 48 h (100 = growth as untreated, 0 = no growth, -100 = all killed)
# Settings: 10 µM unless noted
row,SMILES,growth
1,COc1ccc(Oc2nc(Nc3ccc(N4CCOCC4)cc3)ncc2NC(=O)Nc2cccc(OC)c2)cc1,90.1% (inactive)
2,CC(C)=NNc1ccc([N+](=O)[O-])cc1[N+](=O)[O-],96% (inactive)
3,O=C1c2cccnc2C(=O)c2c1c(C(=O)OCCCN1CCCCC1)c1ccccn21,31.6% (inactive)
4,C/C(=N\O)[C@H]1C[C@]23CC[C@]4(C)[C@H](CC[C@@H]5[C@@]6(C)CC/C(=N/O)C(C)(C)[C@@H]6CC[C@]54C)[C@H]2[C@H](C)C1(C)OC3,103% (inactive)
5,O=S(=O)(NCCNc1cc(-c2cn(-c3ccccc3)nc2-c2cccc(O)c2)ccn1)c1ccc(C(F)(F)F)cc1,21.6% (inactive)
6,C[C@@H](C[C@H](CCO)c1cc(C(F)(F)F)cc(C(F)(F)F)c1)c1ccc2ccccc2c1,83.9% (inactive)
7,CCOC(=O)c1c2c(n3ccc(NC(=O)OC(C)(C)C)cc13)C(=O)c1ncccc1C2=O,-29% (active)
8,Brc1cccc(-c2cc(-c3ccc4c(c3)OCCO4)[nH]n2)c1,2.79% [25 µM] (active)
9,O=C1/C(=C/c2cccc(Cl)c2)CCc2ccccc21,93.5% (inactive)
10,Nc1ccc2cc3ccc(N)cc3nc2c1,112% (inactive) and -42% (active)
11,COc1ccc(/C=C/C(=O)c2ccc(-n3cc(CN4CCN(c5cc6c(cc5F)c(=O)c(C(=O)O)cn6C5CC5)CC4)nn3)cc2)cc1,26.3% (inactive)
12,O=S(=O)(NCCCNc1nccc(-c2c(-c3cccc(O)c3)nc3occn23)n1)c1ccc(F)cc1,100% (inactive)
